Here are results for 13 compounds from PubChem BioAssay (NCATS).

The nature of test [1]: Quantitative High-Throughput drug screen in 47 multiple myeloma cell lines against the NCATS MIPE library collection: MMM1_PLB cell viability assay (AID 1918976). Also: potency is read from the fitted curve at half-maximal effect; nearly all actives have a fitted effect of over 35% in size. Summed up:
(§1)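 500 cells/well per myeloma line exposed to pinned MIPE 4.0 compounds for 48 h at 37 °C, 5% CO2. Viability read as ATP by CellTiter-Glo luminescence, normalised to DMSO-only (100%) and media-only (0%) wells.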

Test [2] is described as follows: Quantitative High-Throughput drug screen in 47 multiple myeloma cell lines against the NCATS MIPE library collection: MOLP8_DSMZ cell viability assay (AID 1918977). Also: potency is read from the fitted curve at half-maximal effect; nearly all actives have a fitted effect of over 45% in size. Put shortly: as §1
The nature of test [3]: Quantitative High-Throughput drug screen in 47 multiple myeloma cell lines against the NCATS MIPE library collection: NCIH929_DSMZ cell viability assay (AID 1918978). Also: nearly all actives have a fitted effect of over 35% in size. Also: potency is read from the fitted curve at half-maximal effect. Put shortly:
as §1

The nature of test [4]: Quantitative High-Throughput drug screen in 47 multiple myeloma cell lines against the NCATS MIPE library collection: MM1S_ATCC cell viability assay (AID 1918980). Also: potency is read from the fitted curve at half-maximal effect; nearly all actives have a fitted effect of over 45% in size. Summed up:
as §1

Test [5] is described as follows: Quantitative High-Throughput drug screen in 47 multiple myeloma cell lines against the NCATS MIPE library collection: MM1R_ATCC cell viability assay (AID 1918981). Also: nearly all actives have a fitted effect of over 35% in size. Also: potency is read from the fitted curve at half-maximal effect. Summed up: as §1
Test [6] can be described thus: Quantitative High-Throughput drug screen in 47 multiple myeloma cell lines against the NCATS MIPE library collection: KMS28PE_JCRB cell viability assay (AID 1918983). Also: nearly all actives have a fitted effect of over 35% in size. Also: potency is read from the fitted curve at half-maximal effect. Summed up: as §1
Test [7] is described as follows: Quantitative High-Throughput drug screen in 47 multiple myeloma cell lines against the NCATS MIPE library collection: OCIMY5_PLB cell viability assay (AID 1918988). Also: potency is read from the fitted curve at half-maximal effect; nearly all actives have a fitted effect of over 65% in size. Put shortly: as §1
Test [8] can be described thus: Quantitative High-Throughput drug screen in 47 multiple myeloma cell lines against the NCATS MIPE library collection: OPM1_PLB cell viability assay (AID 1918989). Also: nearly all actives have a fitted effect of over 40% in size. Also: potency is read from the fitted curve at half-maximal effect. Summed up:
as §1

Test [9] can be described thus: Quantitative High-Throughput drug screen in 47 multiple myeloma cell lines against the NCATS MIPE library collection: U266_ATCC cell viability assay (AID 1919864). Also: nearly all actives have a fitted effect of over 35% in size. Also: potency is read from the fitted curve at half-maximal effect. Summed up: as §1
Test [10] is described as follows: Quantitative High-Throughput drug screen in 47 multiple myeloma cell lines against the NCATS MIPE library collection: XG6_PLB cell viability assay (AID 1919865). Also: nearly all actives have a fitted effect of over 40% in size. Also: potency is read from the fitted curve at half-maximal effect. Summed up: as §1
The nature of test [11]: Quantitative High-Throughput drug screen in 47 multiple myeloma cell lines against the NCATS MIPE library collection: UTMC2_PLB cell viability assay (AID 1919868). Also: potency is read from the fitted curve at half-maximal effect; nearly all actives have a fitted effect of over 55% in size. As to conditions: CellTiter-Glo ATP luminescence, 48 h; viability (% of DMSO control): at 45.8 µM (top of the series). Summed up: as §1
Test [12] in a line: Quantitative High-Throughput drug screen in 47 multiple myeloma cell lines against the NCATS MIPE library collection: OCIMY1_PLB cell viability assay (AID 1918979). Also: nearly all actives have a fitted effect of over 35% in size. Summed up: as §1
The nature of test [13]: Quantitative High-Throughput drug screen in 47 multiple myeloma cell lines against the NCATS MIPE library collection: LP1_DSMZ cell viability assay (AID 1918982). Also: nearly all actives have a fitted effect of over 35% in size. Also: potency is read from the fitted curve at half-maximal effect. Summed up: as §1
Test [14] is described as follows: Quantitative High-Throughput drug screen in 47 multiple myeloma cell lines against the NCATS MIPE library collection: OCIMY7_PLB cell viability assay (AID 1918987). Also: nearly all actives have a fitted effect of over 65% in size. Also: potency is read from the fitted curve at half-maximal effect. Summed up:
as §1

Test [15] is described as follows: Quantitative High-Throughput drug screen in 47 multiple myeloma cell lines against the NCATS MIPE library collection: SKMM1_PLB cell viability assay (AID 1919863). Also: nearly all actives have a fitted effect of over 35% in size. Also: potency is read from the fitted curve at half-maximal effect. To be noted: SKMM1 myeloma viability, CellTiter-Glo ATP, 48 h; viability: hits give low values. Put shortly:
as §1

Test [16] in a line: Quantitative High-Throughput drug screen in 47 multiple myeloma cell lines against the NCATS MIPE library collection: VP6_DJ cell viability assay (AID 1919867). Also: nearly all actives have a fitted effect of over 40% in size. Also: potency is read from the fitted curve at half-maximal effect. Put shortly:
as §1

Test [17] can be described thus: Quantitative High-Throughput drug screen in 47 multiple myeloma cell lines against the NCATS MIPE library collection: XG1_PLB cell viability assay (AID 1919866). Also: nearly all actives have a fitted effect of over 35% in size. Also: potency is read from the fitted curve at half-maximal effect. Put shortly: as §1
The nature of test [18]: Quantitative High-Throughput drug screen in 47 multiple myeloma cell lines against the NCATS MIPE library collection: L363_DSMZ cell viability assay (AID 1918984). Also: nearly all actives have a fitted effect of over 40% in size. Also: potency is read from the fitted curve at half-maximal effect. Summed up:
as §1

Test [19] can be described thus: Quantitative High-Throughput drug screen in 47 multiple myeloma cell lines against the NCATS MIPE library collection: KMS34_JCRB cell viability assay (AID 1918985). Also: nearly all actives have a fitted effect of over 40% in size. Put shortly: as §1

Inconclusive results are not listed. A number with no mark means an inactive call. The source made the active and inactive calls. Calls follow the shape of the dose curve; as a rule, active = well fitted curve in the direction sought with a large enough effect; inconclusive = small, poorly fitted or top-dose-only effect, or another doubt; inactive = no such curve, though single readings can be large; an effect the other way counts as inactive or inconclusive.

With `Oc1cccc(-c2nc(N3CCOCC3)c3oc4ncccc4c3n2)c1`, the Potency is 0.0679 µM (active) in test [1]; 15.2 nM (active) in test [2]; 0.0191 µM (active) in test [3]; 0.0679 µM (active) in test [4]; 0.0679 µM (active) in test [5]; 0.0762 µM (active) in test [6]. The Potency in test [7] is 0.382 µM (active); in [8] it was 0.0855 µM (active); in [9], 0.054 µM (active); in test [10], 0.136 µM (active); in [11] it was 38.2 nM (active).

In the case of `CC(C)(C)OC(=O)CN(Cc1ccc(Cl)cc1)Cc1ccc([N+](=O)[O-])s1`, the Potency was 20.9 µM (active) in test [1], 18.7 µM (active) in [13], 20.9 µM (active) in [6] and 18.7 µM (active) in test [7]. The Potency entry in test [3], in test [12] and in test [5] was “inactive” each time.

For `O=C(Nc1ccc(F)c(C(F)(F)F)c1)Nc1nnc(-c2ccncc2)s1`, the Potency in [1] was 5.26 µM (active); in test [3], 2.64 µM (active); in [5] it was 11.8 µM (active); in test [7], 2.35 µM (active); in test [8] it was 13.2 µM (active); in test [15] it was 8.33 µM (active). The Potency in test [16] was 4.18 µM (active). The Potency result in [12] and in test [14] was “inactive” in each case.

With `NC(=O)C1CCCc2c1[nH]c1ccc(Cl)cc21` (configuration not stated), the Potency in test [1] was 3.32 µM (active); in test [5], 14.8 µM (active); in test [8] it was 4.69 µM (active); in test [10], 20.9 µM (active); in [17], 16.6 µM (active); in test [16], 3.32 µM (active). In addition, the Potency result in test [3], in test [12] and in [6] was “inactive” in each case. Further, the viability in test [15] is 110%.

For the compound `COc1ccc(-c2ccc3c(N4CCOC[C@H]4C)nc(N4CCOC[C@H]4C)nc3n2)cc1CO`, the Potency was 0.0105 µM (active) in test [1]; 0.0526 µM (active) in test [4]; 0.0743 µM (active) in [5]; 0.0235 µM (active) in test [6]; 0.209 µM (active) in test [14]; 0.332 µM (active) in test [7]. Also, the Potency is 0.0148 µM (active) in test [8]; 0.0148 µM (active) in [15]; 0.0074 µM (active) in test [9]; 0.0148 µM (active) in [10]; 0.0066 µM (active) in [16]; 1 nM (active) in test [11].

In the case of `Cc1ccc(N(CC2=NCCN2)c2cccc(O)c2)cc1`, the Potency was 2.96 µM (active) in test [1]; 20.9 µM (active) in test [4]; 5.26 µM (active) in test [6]; 11.8 µM (active) in [18]; 23.5 µM (active) in test [7]; 23.5 µM (active) in test [8]. For the same compound, the Potency in test [15] is 29.6 µM (active). The Potency entry in test [3], in [12] and in test [16] was “inactive” throughout.

On to `COc1nc(-c2ccc3c(c2)OCO3)n(-c2ccc(NC(=O)CSc3ccccc3)cc2)n1`, for which the Potency in test [1] is 7.43 µM (active); in test [6], 14.8 µM (active); in test [9], 5.26 µM (active). For the same compound, the Potency entry in [3], in test [12], in test [5], in test [10] and in test [17] was “inactive” in each case. In test [15], the viability is 123%.

In the case of `O=C1CCCC2=C1C(c1[nH]ncc1Cl)N=C(Nc1nc3ccccc3o1)N2` (configuration not stated), the Potency is 4.69 µM (active) in [1]; 5.9 µM (active) in [3]; 8.33 µM (active) in test [14]; 23.5 µM (active) in [7]; 10.5 µM (active) in test [8]; 10.5 µM (active) in test [15]. The Potency was 14.8 µM (active) in test [9], 23.5 µM (active) in test [10], 2.96 µM (active) in test [17] and 0.0935 µM (active) in test [16]. Moreover, the Potency entry in [12], in test [5] and in test [6] was “inactive” each time.

As for `Cc1cc(SCc2sc(-c3ccc(C(F)(F)F)cc3)nc2C)ccc1OCC(=O)O`, the Potency was 5.26 µM (active) in [1], 20.9 µM (active) in [14], 3.72 µM (active) in test [7] and 16.6 µM (active) in test [15]. The Potency result in test [3], in test [12], in [5], in test [13], in [18] and in test [19] was “inactive” each time. Also, in test [10], the Potency result was “inactive”.

Take `C#Cc1cccc(Nc2ncnc3cc(OCCOC)c(OCCOC)cc23)c1`: the Potency in test [1] is 0.59 µM (active); in [3], 7.43 µM (active); in [4], 9.35 µM (active); in test [18], 1.48 µM (active); in test [14], 0.833 µM (active); in test [7] it was 5.9 µM (active). Moreover, the figures for the Potency in test [9], in test [10] and in test [11] were 13.2 µM (active), 0.0833 µM (active) and 4180 nM (active), respectively. In addition, the Potency entry in test [12] is “inactive”.

Turning to `COc1ccccc1[C@H](c1cccc2ccccc12)[C@@](C)(C#N)C(=O)N1CCC(c2cccc(C(F)(F)F)c2)CC1`, the Potency in test [1] was 11.8 µM (active); in [3] it was 3.72 µM (active); in test [4], 5.9 µM (active); in [5] it was 4.69 µM (active); in [6], 4.18 µM (active); in test [14] it was 5.9 µM (active). Also, the Potency in test [7] was 4.69 µM (active); in test [8], 5.9 µM (active); in test [15], 5.9 µM (active); in test [10], 4.69 µM (active); in test [17], 3.32 µM (active); in [16] it was 5.26 µM (active). For the same compound, the Potency in [11] was 5260 nM (active).

With `CNC(=O)c1ccc(C)c(-n2c(C)cc(OCc3ccc(F)cc3F)c(Br)c2=O)c1`, the Potency was 18.7 µM (active) in test [1]; 5.9 µM (active) in test [3]; 8.33 µM (active) in test [14]; 13.2 µM (active) in [8]; 16.6 µM (active) in test [10]; 6.62 µM (active) in [17]. In test [16], the Potency was 16.6 µM (active). Besides, the viability in [15] was 116%. For the same compound, in [9], the Potency entry is “inactive”.

Turning to `CC(C)(Sc1ccc(CCN(CCCCC2CCCCC2)C(=O)NC2CCCCC2)cc1)C(=O)O`, the Potency was 18.7 µM (active) in test [1]; 4.18 µM (active) in [4]; 23.5 µM (active) in [5]; 8.33 µM (active) in [6]; 14.8 µM (active) in [14]; 14.8 µM (active) in [15]. Further, the Potency in test [9] is 16.6 µM (active). The Potency result in test [3], in [18], in test [8], in [10], in test [17] and in [16] was “inactive” throughout.
